Measured values as given in PubChem BioAssay (Tox21).
Inconclusive results are not listed. A call without a number means that no potency is given here. The source made the active and inactive calls. The call rests on the fitted dose curve.

Assay: p53 small molecule agonists, cell-based qHTS assay with rat liver microsomes (AID 1963578)
Details: HCT-116 p53RE-bla, beta-lactamase ratio, 16 h; series mostly up to 66 µM
Text: U.S. Tox21 Program National Center for Advancing Translational Sciences [NCATS] Division of Preclinical Innovation [DPI] U.S. Environmental Protection Agency [EPA] National Institutes of Environmental Health Sciences [NIEHS] National Toxicology Program [NTP] U.S. Food and Drug Administration [FDA] Tox21 Assay Overview: p53, a tumor suppressor protein, is activated following cellular insult, including DNA damage and other cellular stresses. The activation of p53 regulates cell fate by inducing DNA repair, cell cycle arrest, apoptosis, or cellular senescence. The activation of p53, therefore, is a good indicator of DNA damage and other cellular stresses. […] The activation of the reporter gene under culture conditions can be detected by fluorescence intensity. This cell line was used to screen the Tox21 10K compound library in the condition of presence of rat liver microsomes and to identify agonists that activate the p53 signaling pathway after in vitro metabolic activation (Ooka et al., Archive of Toxicology 96:1975-1987, 2022).
Tox21 Assay Protocol Summary: The p53RE-bla cells were dispensed at 4,000cells/3ul/well in 1536-well black-clear bottom plates. After the assay plates were incubated at 37 C, 5% CO2 incubator for 5 hours, 23 nL of compounds dissolved in DMSO, positive controls or DMSO only was transferred to the assay plate. Following compound addition, 3 uL of rat liver microsomes (Molecular Toxicology, Boone, NC) at final concentration of 0.5 mg/mL and 1uL of Beta-Nicotinamide adenine dinucleotide 2-phosphate (NADPH) at final concentration of 0.5 mg/mL were transferred to the assay plate. The plates were incubated at 37 C for 16 hours. 1 uL of LiveBLAzer detection mixture was added to each well and the plates were incubated at room temperature in the dark for 2 h.

Row | SMILES | Potency
1 | Clc1ccc(C(Cl)(Cl)Cl)cn1 | inactive
2 | ClC1(Cl)C2(Cl)C3(Cl)C4(Cl)C(Cl)(Cl)C5(Cl)C3(Cl)C1(Cl)C5(Cl)C24Cl (stereo not given) | inactive
3 | O=c1n(Cl)c(=O)n(Cl)c(=O)n1Cl | inactive
4 | C=C(C#N)CCC#N | inactive
5 | CC(C=O)Cc1ccc2c(c1)OCO2 (stereo not given) | inactive
6 | Cc1ccccc1O | inactive
7 | N#CCC#N | inactive
8 | N#Cc1nn(-c2c(Cl)cc(C(F)(F)F)cc2Cl)c(N)c1S(=O)C(F)(F)F (stereo not given) | inactive
9 | CCCCCCCCCCn1cc[n+](C)c1 | inactive
10 | CCCC[N+]1(C)CCCC1 (tested in a mixture with another compound) | inactive
11 | CCN(CC)CCO | inactive
12 | CCOC(=O)C1OC1(C)c1ccccc1 (stereo not given) | inactive
13 | ClCc1cccnc1 | inactive
14 | ClC(Cl)(Cl)C(Cl)(Cl)Cl | inactive
15 | CC(C)OC(=O)Nc1ccccc1 | inactive
16 | CC(C)OC(=O)Nc1cccc(Cl)c1 | inactive
17 | Oc1ccc(C(c2ccc(O)cc2)(C(F)(F)F)C(F)(F)F)cc1 | inactive
18 | Cc1ccc(N=CN(C)C=Nc2ccc(C)cc2C)c(C)c1 | inactive
19 | CCCCCCCCCCCCCC[P+](CCCCCC)(CCCCCC)CCCCCC | inactive
20 | COP(=O)(O)OC | inactive

Row | SMILES | Potency
21 | BrCc1ccc(Br)cc1 | inactive
22 | O=C(O)c1nc(Cl)ccc1Cl | inactive
23 | CN=C=S | inactive
24 | O=C(O)C(Br)Br | inactive
25 | Cl/C=C/CCl | inactive
26 | COC(=O)NS(=O)(=O)c1ccc(N)cc1 | inactive
27 | CCN(CC)Cc1nccn1-c1ccc([N+](=O)[O-])cc1C(=O)c1ccccc1Cl | inactive
28 | N#CN=C(N)N | inactive
29 | COC(=O)NC(=S)Nc1ccccc1NC(=S)NC(=O)OC | inactive
30 | O=C(O)c1cc(Cl)ccc1Cl | inactive
31 | OCc1ccco1 | inactive
32 | C=Cc1cccc(CCl)c1 | inactive
33 | CCC[CH2][Sn]([Cl])([CH2]CCC)[CH2]CCC | inactive
34 | CC(C)(O)C#N | inactive
35 | Clc1ccc(C2(Cn3cncn3)OCCO2)c(Cl)c1 | inactive
36 | CN1C(=O)NC(=O)C(C)(C2=CCCCC2)C1=O (stereo not given) | inactive
37 | O=[N+]([O-])c1cccc(O)c1 | inactive
38 | O=C(Cl)c1ccccc1 | inactive
39 | COc1cc(-c2ccc(N)c(OC)c2)ccc1N | inactive
40 | CCCCOCCOP(=O)(OCCOCCCC)OCCOCCCC | inactive
